In PubChem BioAssay AID2685 (National Center for Advancing Translational Sciences (NCATS), 2010):
About 2,100 (0.66%) of roughly 320,000 compounds were called active. Roughly 53% stayed inconclusive and do not appear here. Calls follow the shape of the dose curve; as a rule, active = well fitted inhibition curve with a large enough effect in the signal ratio, with a control signal flat (not every such curve was filed as active); inconclusive = small, poorly fitted or top-dose-only effect, or effect the other way, or a change in a side signal; inactive = flat fitted curve, though single readings scatter; the % refers to the signal ratio. The entries come from a sample that favours actives as a whole.
Potency is read from the fitted curve at half-maximal effect.

Experiment: qHTS Assay for Lipid Storage Modulators in Drosophila S3 Cells;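 as to cell number change: cells counted by Cell Tracker Red CMTPX staining in the red channel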; as to lipid storage change, negative = inhibition: % is scaled to controls: 0 for no effect and ±100 for the full control effect
Conditions: BODIPY lipid droplet fluorescence, 18-24 h, cells fed with added oleic acid; cell number change: measured here: cell count max response; series mostly up to 46.1 µM; lipid storage change, negative = inhibition: at the top concentration
In short: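 Drosophila S3 cells loaded with oleic acid (400 uM, as added) and compounds at several concentrations; lipid droplets imaged by 488-nm laser-scanning cytometry, 500–530 nm intensity and object ratio to cell channel. Percent activity normalized to 20 uM Triacsin C.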
In the case of `CCN1CCc2nc(NC(=O)c3ccc4c(c3)OCCO4)sc2C1`, the “lipid storage change, negative = inhibition” value is reported as -12.2% (inactive) and the cell number change is reported as -22.4%.
With `Cc1ccccc1NC(=O)CCC(=O)OCCCC(F)(F)C(F)(F)F` the “lipid storage change, negative = inhibition” value was 20.7% (inactive) and the cell number change was 12.7%.
With `Cc1c(NC(=O)Nc2ccc([N+](=O)[O-])cc2)c(=O)n(-c2ccccc2)n1C` the “lipid storage change, negative = inhibition” value was -3.7% (inactive) and the cell number change was -0.0298%.
In the case of `CSc1nsc(SCC(=O)Nc2ccc(Cl)c(C(=O)O)c2)n1`, the Potency is reported as 1.46 µM (active) and the cell number change is reported as 6.94%.
With `CC(NC(=O)C12CC3CC(CC(C3)C1)C2)C(=O)N/N=C/C1=C(N2CCOCC2)C(=C\c2cccc([N+](=O)[O-])c2)/CC1` (stereo not given) the Potency was 13 µM (active) and the cell number change was 4.98%.
In the case of `COc1ccccc1CNC(=O)CCS(=O)(=O)c1ccc2c(c1)CC(C)N2C(=O)C1CC1` (stereo not given), the “outcome” value is reported as “inactive” and the cell number change is reported as -19.6%.
In the case of `CCn1c(NC(=O)c2cccc(Cn3cc(Cl)cn3)c2)nc2ccccc21`, the “lipid storage change, negative = inhibition” value is reported as 3.94% (inactive) and the cell number change is reported as -10.4%.
For `CC(C)CNC(=O)CN1C(=O)NC2(CCCc3ccccc32)C1=O` (stereo not given), the “lipid storage change, negative = inhibition” value was -4.01% (inactive) and the cell number change was 7.92%.
In the case of `COc1ccc(OC)c(NC(=O)CCN2CCCCC2)c1`, the “lipid storage change, negative = inhibition” value is reported as -44.8% (inactive) and the cell number change is reported as -3.94%.
With `Cc1cc(/C=C2\SC(=S)N(Cc3ccco3)C2=O)c(C)n1-c1ccccc1` the “lipid storage change, negative = inhibition” value was 24.5% (inactive) and the cell number change was -3.86%.
For `Cc1oc(/N=C/c2ccccc2O)c(C#N)c1C`, the “lipid storage change, negative = inhibition” value was 5.93% (inactive) and the cell number change was -11.3%.
In the case of `CCN1CCN(C(=S)Nc2ccc(C(C)=O)cc2)CC1`, the “lipid storage change, negative = inhibition” value is reported as 9.37% (inactive).
In the case of `COc1cc(/C=C2\SC(=S)N(CCC(=O)Nc3ccccc3)C2=O)cc(OC)c1OC`, the cell number change is reported as 15% and the lipid storage change, negative = inhibition is reported as -5.12% [at 9.22 µM] (inactive).
In the case of `Cc1cc(C)n2c(SCC(C)C)nnc2n1`, the “lipid storage change, negative = inhibition” value is reported as -18.2% (inactive) and the cell number change is reported as -0.577%.
With `COC(=O)C1=C(C)NC2=C(C(=O)c3ccccc32)C1c1cccc(OC)c1` (stereo not given) the “lipid storage change, negative = inhibition” value was -1.78% (inactive) and the cell number change was -11.6%.
With `Cc1ccc(/C=N/N(C)C2=NS(=O)(=O)c3ccccc32)cc1` the “lipid storage change, negative = inhibition” value was -1.35% (inactive) and the cell number change was 17.1%.
For `Cc1cc(C)c2c(N)c(C(=O)NC3CC3)sc2n1`, the “lipid storage change, negative = inhibition” value was -19.8% (inactive) and the cell number change was 14.6%.
In the case of `CCc1ccccc1NC(=O)c1cnc2n(c1=O)CCS2`, the “lipid storage change, negative = inhibition” value is reported as 18.3% (inactive) and the cell number change is reported as -5.43%.
In the case of `Cc1ccc2c(c1)C(=O)C(=O)N2CCCOc1ccccc1C`, the “lipid storage change, negative = inhibition” value is reported as 0.449% (inactive) and the cell number change is reported as -3.05%.
For `c1ccc2cc(OCc3nc4ccccc4[nH]3)ccc2c1`, the “lipid storage change, negative = inhibition” value was -7.47% (inactive) and the cell number change was -24.1%.
For `CC/C(O)=C(/C#N)c1nnc2n1CCCCC2`, the “lipid storage change, negative = inhibition” value was 5.83% (inactive) and the cell number change was 8.5%.
For `CCN(CC)CC(=O)N1c2ccccc2Oc2c(c(=O)n(C)c(=O)n2C)C1c1cccc([N+](=O)[O-])c1` (stereo not given), the “lipid storage change, negative = inhibition” value was 9.31% (inactive) and the cell number change was 16%.
In the case of `CCN(C(=O)CN1CCN(c2cccc(Cl)c2)CC1)c1c(N)n(Cc2ccccc2)c(=O)[nH]c1=O`, the “lipid storage change, negative = inhibition” value is reported as 8.94% (inactive) and the cell number change is reported as -10%.
In the case of `O=C(c1ccc(Cl)c(F)c1F)N1CCCC1`, the “outcome” value is reported as “inactive”.
For `Cc1ccc(C)c(OCC(=O)Nc2ccncc2)c1`, the “lipid storage change, negative = inhibition” value was 2.81% (inactive) and the cell number change was 4.4%.
In the case of `COCCN(C(=O)C(=O)NC1CCCC1)C(C(=O)NC1CCCC1)c1ccccc1F` (stereo not given), the “lipid storage change, negative = inhibition” value is reported as -0.455% (inactive) and the cell number change is reported as 6.8%.
With `Cc1cccc([C@@H]2[C@@H]3C(=O)N(Cc4ccccc4)C(=O)[C@@H]3[C@]3(C)C(=O)N(c4ccc(Br)cc4)C(=O)N23)c1` the Potency was 2.31 µM (active) and the cell number change was 17.2%.
For `COc1ccccc1CCC(=O)OCC(=O)Nc1cc(C)nn1-c1ccccc1`, the “lipid storage change, negative = inhibition” value was 17.4% (inactive) and the cell number change was 9.67%.
For `COc1ccc(N(C)S(=O)(=O)c2cccc(C(=O)Nc3nnc(C4CC4)s3)c2)cc1`, the “lipid storage change, negative = inhibition” value was -3.22% (inactive).
In the case of `C[n+]1ccc(/C=C/c2c[nH]c3ccccc23)cc1`, the Potency is reported as 4.11 µM (active) and the cell number change is reported as 5.59%.
With `CS(=O)(=O)NCCCNc1ccc(C(F)(F)F)cc1[N+](=O)[O-]` the “lipid storage change, negative = inhibition” value was -1.44% (inactive) and the cell number change was 2.05%.
With `CCOc1ccc(C(C(=O)NCC2CCCO2)N(Cc2cccs2)C(=O)c2snc(C(N)=O)c2N)cc1` (stereo not given) the Potency was 1.64 µM (active) and the cell number change was 15%.
For `Cc1ncc(CO)c(/C=N/NC(=O)c2ccccc2Br)c1O`, the “lipid storage change, negative = inhibition” value was -8.28% (inactive) and the cell number change was 0.48%.
For `O=C(COC(=O)CCOc1ccccc1)NCCC1=CCCCC1`, the “outcome” value was “inactive” and the cell number change was 10.9%.
In the case of `COC(=O)C(NC(=O)c1ccccc1C)(Nc1ncc(S(=O)(=O)c2ccc([N+](=O)[O-])cc2)s1)C(F)(F)F` (stereo not given), the “lipid storage change, negative = inhibition” value is reported as -0.188% (inactive) and the cell number change is reported as -2.46%.
In the case of `Oc1nc(Nc2ccc(F)cc2)sc1/C=C1\C=Nc2ccccc21`, the “lipid storage change, negative = inhibition” value is reported as -6.38% (inactive) and the cell number change is reported as -4.17%.
With `Cc1cccc2nc(CSc3nc4ccccc4[nH]3)cn12` the “outcome” value was “inactive”.
In the case of `CCC(CC)C(=O)NCCc1cc2ccc(C)c(C)c2[nH]c1=O`, the “outcome” value is reported as “inactive”.
With `Cc1ccc(-n2c(C)cc(C(=O)CN3CCOCC3)c2C)cc1C` the “lipid storage change, negative = inhibition” value was -17% (inactive) and the cell number change was -2.77%.
With `O=C(CSc1ncnc2c1nnn2Cc1ccccc1)NC1CCCC1` the “lipid storage change, negative = inhibition” value was -19% (inactive) and the cell number change was -1.92%.
In the case of `CC1=C(C)CC(C(=O)Nc2ccc3c(c2)OCO3)C(C(=O)O)C1` (stereo not given), the “outcome” value is reported as “inactive” and the cell number change is reported as -0.481%.
In the case of `O=C(CN1CCN(S(=O)(=O)c2ccccc2)CC1)Nc1ccccc1C(=O)c1ccccc1`, the “lipid storage change, negative = inhibition” value is reported as 1.48% (inactive) and the cell number change is reported as 4.18%.
For `Cc1ccc(NC(=S)NC(C)CCc2ccccc2)cc1C` (stereo not given), the “lipid storage change, negative = inhibition” value was 23.3% (inactive) and the cell number change was 23.4%.
In the case of `COc1ccccc1CN1CCCC(C(=O)N2CCCCC2)C1` (stereo not given), the “lipid storage change, negative = inhibition” value is reported as -23.1% (inactive) and the cell number change is reported as -12.4%.
For `COc1cc(NC(=O)COc2ccccc2Cl)ccc1NC(=O)c1cccs1`, the Potency was 4.61 µM (active).
In the case of `Cc1cccc(/C=N/NC(=O)c2cc(Br)ccc2O)n1`, the “lipid storage change, negative = inhibition” value is reported as 6.34% (inactive) and the cell number change is reported as 0.985%.
For `COCCNC(=O)c1ccc(CSCc2cccc(Cl)c2)o1`, the “lipid storage change, negative = inhibition” value was 11.7% (inactive) and the cell number change was 7.62%.
In the case of `CC(=O)c1ccc(CC2SC(N)=NC2=O)cc1` (stereo not given), the “outcome” value is reported as “inactive” and the cell number change is reported as -4.99%.
With `CCOC(=O)C1=C(COC(=O)c2cc(OC)c(OC)c(OC)c2)NC(=O)NC1C` (stereo not given) the “lipid storage change, negative = inhibition” value was 4.7% (inactive) and the cell number change was -11.6%.
In the case of `Cc1c(N=Cc2ccco2)c(=O)n(-c2ccccc2)n1C`, the “lipid storage change, negative = inhibition” value is reported as -7.2% (inactive) and the cell number change is reported as 8.07%.
For `COc1ccccc1CNC(=O)CCn1c(=O)[nH]c2ccsc2c1=O`, the “lipid storage change, negative = inhibition” value was 1.06% (inactive) and the cell number change was -12.6%.
In the case of `O=C(CCNC(=O)c1ccccc1)Nc1nc2ccccc2s1`, the Potency is reported as 3.66 µM (active) and the cell number change is reported as 12%.
With `O=C(CCC1COc2ccccc2O1)NCC1COc2ccccc2O1` (stereo not given) the “lipid storage change, negative = inhibition” value was 10.9% (inactive) and the cell number change was 8.2%.
In the case of `COc1ccc(N2CCN(S(=O)(=O)c3ccc(-c4cc(C)no4)s3)CC2)cc1`, the Potency is reported as 23.1 µM (active).
With `CS(=O)(=O)N(CC(=O)N/N=C/c1ccco1)c1ccccc1Br` the “lipid storage change, negative = inhibition” value was -8.18% (inactive) and the cell number change was 2.71%.
In the case of `CC(C)CNC(=O)CC1Nc2ccccc2NC1=O` (stereo not given), the Potency is reported as 10.3 µM (active) and the cell number change is reported as -19.4%.
In the case of `Cc1ccc(-n2c(SCC(=O)NNC(=S)Nc3ccccc3)nc3ccccc3c2=O)cc1`, the “lipid storage change, negative = inhibition” value is reported as 5% (inactive) and the cell number change is reported as 9.73%.
With `Cc1nc(N2CCN(c3ccccc3O)CC2)c2c(-c3ccccc3)csc2n1` the Potency was 4.11 µM (active) and the cell number change was -4.5%.
With `COc1ccc(OC)c(CN2CCN(C(=O)c3ccc(S(=O)(=O)Nc4ccccc4F)cc3)CC2)c1` the Potency was 13 µM (active) and the cell number change was -20.6%.
With `CCOc1cc(N2CCOCC2)c(OCC)cc1NC(=O)CSc1n[nH]c(N)n1` the “lipid storage change, negative = inhibition” value was 10.3% (inactive) and the cell number change was 21.7%.
In the case of `CCc1ccccc1NC(=O)COC(=O)c1cccs1`, the “outcome” value is reported as “inactive” and the cell number change is reported as -3.91%.
